Test results reported in the supplement of paper PMC3334620.
The full ranking holds about 33,000 sequences; the median of “E-score (-0.5 to 0.5)” is about -0.021, and the highest 2% start at about 0.32. What follows is part of a selection rich in the highest values, with near analogues and random picks from the rest.

Target: T1, Zap1 (UniProt P47043)
T1 sequence: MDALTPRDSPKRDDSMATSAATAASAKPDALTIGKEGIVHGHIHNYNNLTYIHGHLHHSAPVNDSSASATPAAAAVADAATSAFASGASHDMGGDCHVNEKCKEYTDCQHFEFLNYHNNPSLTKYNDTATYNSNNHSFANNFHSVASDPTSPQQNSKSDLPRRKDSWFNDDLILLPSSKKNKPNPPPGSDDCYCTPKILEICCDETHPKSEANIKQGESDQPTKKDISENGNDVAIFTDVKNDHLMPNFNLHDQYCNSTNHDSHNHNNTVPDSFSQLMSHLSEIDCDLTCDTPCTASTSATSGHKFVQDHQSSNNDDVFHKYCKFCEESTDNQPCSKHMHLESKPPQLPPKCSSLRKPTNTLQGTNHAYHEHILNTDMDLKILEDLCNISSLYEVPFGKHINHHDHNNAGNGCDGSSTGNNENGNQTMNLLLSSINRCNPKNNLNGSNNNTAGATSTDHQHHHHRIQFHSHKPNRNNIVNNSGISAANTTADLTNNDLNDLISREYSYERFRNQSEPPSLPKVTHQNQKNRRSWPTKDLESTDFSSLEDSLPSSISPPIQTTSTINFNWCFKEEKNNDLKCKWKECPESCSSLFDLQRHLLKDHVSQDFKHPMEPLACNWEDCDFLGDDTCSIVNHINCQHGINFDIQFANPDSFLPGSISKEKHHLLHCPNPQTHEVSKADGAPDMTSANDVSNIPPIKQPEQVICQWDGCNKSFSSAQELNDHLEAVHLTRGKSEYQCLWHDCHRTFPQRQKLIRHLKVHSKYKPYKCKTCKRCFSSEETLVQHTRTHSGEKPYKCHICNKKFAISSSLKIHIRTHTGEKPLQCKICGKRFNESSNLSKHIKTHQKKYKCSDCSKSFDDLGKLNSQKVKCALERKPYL
Assay: PBM E-score (8-mer binding enrichment) (E-score (-0.5 to 0.5)); higher = stronger / more preferred TF binding
Conditions: protein concentration: 200 nM; construct: GST-full length
In short: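 Detection of bound protein used fluorescent anti-GST, with scans normalised by masliner. The proteins were GST-tagged yeast transcription factors applied at about 100-200 nM to universal all-10-mer Agilent arrays made double-stranded by primer extension. Each ungapped eight-base word, pooled with its reverse complement, was scored with an E-score from the Universal PBM Analysis Suite.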

Sequence	PBM E-score
ACGCAAAA	-0.024
TACCCCCA	0.054
AGTGTGAA	-0.13
GGCTCAGA	-0.101
AACTGGCG	-0.0757
TCAGCGAA	-0.107
GTAGGTAA	0.199
AGCCTAAT	-0.212
CAGTAGGA	-0.247
ATAGGTTA	0.46
GTTCTTAA	0.0134
AGATAACG	0.0406
CAAAGGTA	0.267
CATGACCG	0.177
GCCACAAC	0.212
CACCTAAA	0.191
GGGGTGAA	0.0494
CCTTTAAG	0.237
AGGTCATG	0.416
ACTAAAGA	0.00061
GTCGCGAC	0.357
CCGCAACC	0.34
AGCAAGCG	-0.192
TATCGATA	0.285
AAAAGGTA	0.405

Sequence	PBM E-score
GCGAACCC	0.00303
ATGTAACG	0.0833
AACCTTTC	0.324
GCCCGCGC	-0.0387
CCCCCTTA	-0.365
AACAGGCG	-0.32
ACTCATGA	-0.0211
GGTTACAC	0.403
GGAGTTAA	0.029
CGAGGGTA	0.371
ACTAGCCG	-0.177
ACGTTAAG	-0.0481
CTTGTGAC	0.0651
AATACCCC	0.237
ACGCGATC	-0.143
GGGGTACA	0.249
GACCTGAA	0.132
ACGTGAGC	-0.116
ATCCTCCG	-0.238
AAGGGGTC	0.264
AACCATTG	0.271
TAAGGGCA	-0.0345
ATCCTTGG	-0.139
ATAACCCA	0.472
AGGGTAAA	0.235

Sequence	PBM E-score
ACTCGTGG	0.0689
TGCCTTAA	-0.0666
GACTGTGA	-0.0753
TACCTTCA	0.255
CTGGGTAA	0.185
CTTTCGCC	-0.179
AGGAACCA	0.0162
CCCCTCGA	0.169
ACAAAGGT	0.352
ATGACCGC	0.302
CGACGAAC	-0.0937
AGGTGGGC	-0.0375
GGCATCCA	-0.107
AAAGGTGA	0.25
CGAGGTCC	0.0996
AGCAGAAT	0.0481
AGTCATGA	0.0992
ATAGGTTC	0.138
TAAGGTGA	0.155
AGTACCAC	0.208
ATTGGGAG	-0.0694
AGGTCGTA	0.189
CCCAATTC	0.157
TCCGCGAA	0.05
GCTTGACC	0.214

Sequence	PBM E-score
GACCTTAA	0.324
CGTACCAA	-0.0153
ACCCACAA	0.353
GAGTCAGA	-0.157
AACCCCCA	-0.0716
GTAGGTTA	0.39
AACCCTCT	0.27
ATGGTCAA	0.245
AGATACCG	0.0651
ATACTCTC	-0.15
CGGGGGTC	-0.0576
ACTGCTAG	-0.269
AGGTCACC	0.37
GACCTAGC	-0.0032
AGGGTAGA	0.135
CAACCGAA	0.199
GCGGGCGA	-0.105
TCCACGAA	0.111
CCCTAGGG	0.41
GACTACCC	0.301
TATTAATA	0.0379
AATGACTA	-0.136
CTATATAA	0.24
CACCAAAA	0.235
CCTTGACG	0.115

Sequence	PBM E-score
AATCTTTG	0.114
GAATGGAC	0.0207
CCCCACCC	0.357
TGGATTAA	0.0758
AAGGGGTA	0.334
AGATGCGG	0.0772
GACGGTTA	0.305
AACTTAAC	0.244
CGCACAAC	0.122
ATCCCTCA	-0.0235
CGGAGTAG	-0.149
GGGTTGTA	0.35
AGTGCACG	-0.151
CACTGCGC	-0.192
AAAACCCA	0.258
AGGTCAAG	0.277
ACTCTGCA	0.0815
GTTGAGAA	-0.027
AGTGACAC	-0.119
AACCGCAG	0.126
ATTTAACC	0.418
ACTCGAGG	0.0452
GCATACCC	0.344
TAGATATA	0.172
GACCCGGA	0.118

Sequence	PBM E-score
GGTTATAC	0.461
AATAGACG	-0.163
TCCTACCA	-0.13
ATAGGTAA	0.323
GAGTTAAC	0.00603
CCAAAGGG	0.267
CCCATAAC	0.355
CGGTAGTA	0.107
TAGGGTGA	0.299
AGGGTTAA	0.461
CCCCCCAA	-0.371
CCGGGGTC	0.348
AGGGTAAC	0.405
AGGTCAAC	0.118
AACCCCTA	0.389
AACCATGA	0.357
TACCGGTA	0.355
ACTATAGG	0.0613
TCTAGGCA	-0.0489
TAACCTTA	0.39
ACCTAAGG	0.185
CCCCGGTA	0.153
GGGGGTTA	0.0334
ATCTGGAA	-0.00838
CCTATAGC	-0.0148

Sequence	PBM E-score
TCCATAAA	0.061
ACTCGCAA	0.0584
AGGGGGTA	0.0442
ACCCTGTC	0.193
CGGAACCC	0.326
CACCAGTG	-0.0732
TACAACAA	0.276
ATCTTAAC	0.142
GGGGTTTA	0.126
GCATGACC	0.234
AAGCATAA	0.0593
ACCTATAT	0.356
AAACCTTA	0.288
ATTTGCCG	-0.168
GTGAGTCA	-0.0169
ACGTAACG	-0.248
CTGGTTAC	0.412
TAACCCTA	0.462
ACGAAATG	0.0348
AACCATGC	0.156
AAGTACCT	0.213
ATCAGTTC	-0.0391
AGTCCTCG	-0.272
GTAACCAC	0.431
ACAACCGC	0.285
